Hits are enriched below; roughly 4.5% of the tested compounds scored in any of these assays.
Mdm2-MdmX inh: inhibitors of human Mdm2-MdmX association, primary screen, cell-based, luminescence, split luciferase, SaOS-2, uHTS. Protein Mdm4 (Homo sapiens) + E3 ubiquitin-protein ligase Mdm2 (Homo sapiens), …. SaOS-2 split-luciferase Mdm2/MdmX complementation. inhibition, % at 8 µM. hit rate 3% among 330,000;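 active = inhibition of at least 50% at 8 µM in the primary screen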
Target sequence (O15151 whole entry, looked up): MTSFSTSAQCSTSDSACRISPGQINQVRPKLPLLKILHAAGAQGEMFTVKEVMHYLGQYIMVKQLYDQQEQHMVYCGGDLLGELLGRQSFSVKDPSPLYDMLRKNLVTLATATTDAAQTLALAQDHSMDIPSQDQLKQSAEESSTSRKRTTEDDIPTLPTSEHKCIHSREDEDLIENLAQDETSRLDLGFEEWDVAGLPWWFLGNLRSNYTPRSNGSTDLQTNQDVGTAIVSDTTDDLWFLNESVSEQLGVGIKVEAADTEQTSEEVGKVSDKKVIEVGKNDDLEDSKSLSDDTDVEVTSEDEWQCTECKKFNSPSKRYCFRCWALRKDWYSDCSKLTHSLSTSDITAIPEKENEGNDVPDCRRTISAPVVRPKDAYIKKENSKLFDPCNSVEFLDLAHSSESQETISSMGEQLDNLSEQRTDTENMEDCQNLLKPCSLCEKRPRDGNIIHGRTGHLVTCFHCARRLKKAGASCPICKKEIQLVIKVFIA
Target sequence (Q00987 whole entry, looked up): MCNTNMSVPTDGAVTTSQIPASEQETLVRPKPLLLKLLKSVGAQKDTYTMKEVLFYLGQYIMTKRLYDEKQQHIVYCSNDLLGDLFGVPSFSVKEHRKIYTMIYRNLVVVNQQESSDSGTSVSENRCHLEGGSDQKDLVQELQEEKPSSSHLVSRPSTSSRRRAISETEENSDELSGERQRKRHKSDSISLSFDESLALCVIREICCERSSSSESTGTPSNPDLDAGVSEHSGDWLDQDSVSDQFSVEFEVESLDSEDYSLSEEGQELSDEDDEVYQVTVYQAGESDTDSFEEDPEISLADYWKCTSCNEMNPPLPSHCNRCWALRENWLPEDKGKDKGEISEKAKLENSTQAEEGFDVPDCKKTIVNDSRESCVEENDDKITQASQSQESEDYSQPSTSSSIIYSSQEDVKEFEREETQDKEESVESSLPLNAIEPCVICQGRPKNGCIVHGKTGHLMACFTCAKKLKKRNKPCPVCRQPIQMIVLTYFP
Gli-Sufu antag: Gli-Sufu pathway antagonists, primary screen, luciferase luminescence, Sufu-KO-LIGHT cells, uHTS. Sufu-KO-LIGHT fibroblasts, Gli luciferase reporter luminescence. inhibition, % at 5 µM. hit rate 0.74% among 340,000. AID 588413, 2011;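 active = inhibition above about 55%, limit read from the data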
aSyn UTR inh: MLPCN primary screen, SNCA 5' untranslated region. alpha-synuclein 5'UTR reporter, inhibitor activity. inhibition, % (tested at 7.5 µM). hit rate 0.82% among 300,000. AID 1813, 2009; in the data active = inhibition above about 60%; inconclusive = no clear call, values can overlap the other calls;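 also: H4 neuroglioblastoma cells stably carrying SNCA 5'UTR luciferase fusion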
CSC inhib: cancer stem cell viability inhibitors, primary screen, luminescence; hit rate 1.1% among 300,000; cancer stem cell-like cells viability; inhibition, % at 7.5 µM; in the data active = inhibition above about 75%; inconclusive = no clear call, values can overlap the other calls; tested in HMLE shEcad cells
Jurkat NFkB inh: inhibitors of induced NF-kB luciferase reporter, primary screen, TCR NF-kB activation inhibitor project, cell-based, luminescence, uHTS; Jurkat, PMA/ionomycin-induced NF-kB luciferase reporter; hit rate 0.53% among 330,000; inhibition, % at 4 µM; AID 435003, 2010; in the data active = inhibition above about 50%
697 NFkB inh: inhibitors of PMA/ionomycin-induced NF-kB reporter, 697 cells, primary screen, B-cell NF-kB inhibitor project, cell-based, luminescence, uHTS; 697 B-cell NF-kB luciferase reporter, 16 h; inhibition, % at 4 µM; hit rate 0.33% among 330,000; in the data active = inhibition above about 35%
Mdm2 MdmX conf: Mdm2-MdmX complex disruptors, retested hits, confirmation, luminescence, single concentration; inhibition, % at 8 µM; Mdm2-MdmX binding, luminescent assay; AID 489028, 2010; shares compounds with Mdm2-MdmX inh; hit rate 55% among 10,000; in the data active = inhibition above about 40%
Full FLuc ctr: full-length luciferase signal inhibition, confirmation, counter-screen for Mdm2/MdmX interaction inhibitor project, cell-based, single concentration, SaOS-2; AID 504607, 2011; hit rate 77% among 6,200; SaOS-2 full-length luciferase counterscreen, luminescence; shares compounds with Mdm2-MdmX inh; inhibition, % at 8 µM;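 active = mean inhibition at 8 µM reaching about 37%, which flags the compound as non-specific, limit read from the data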;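 also: p53-null SaOS-2 cells with luciferase driven by a doxycycline-inducible promoter; compound on cells about two nights before reading with doxycycline added after day one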
Numbers stand for hits; . = inactive; ? = inconclusive; / = not tested or not shown.

SMILES | Mdm2-MdmX inh | Gli-Sufu antag | aSyn UTR inh | CSC inhib | Jurkat NFkB inh | 697 NFkB inh | Mdm2 MdmX conf | Full FLuc ctr
CCCNC(=S)Nc1c(C)n(C)n(-c2ccccc2)c1=O | . | . | . | . | . | . | / | /
Cc1ccc(C)c(Cn2c3ccccc3c3cnn(CC(=O)NCCCN4CCCCC4)c(=O)c32)c1 | 92 | . | . | . | . | . | 48 | 48
C(=N\Nc1nncc2ccccc12)/c1ccccc1 | . | . | . | . | . | . | / | /
OC(c1cc(C(F)(F)F)nc2c(C(F)(F)F)cccc12)C1CCCCN1 (stereo not drawn) | 100 | . | / | . | . | . | 89 | .
O=C(NC1CCN(Cc2ccc3ccccc3c2)CC1)c1ccccc1 | . | . | . | / | . | . | / | /
Cc1ccc(O)c(C(=O)c2cnc3c(c2)CN(C)C(=O)N3)c1 | 63 | . | . | . | . | . | 49 | 56
O=C(CN1CCCC1)Nc1ccc(-c2nc3cc(NC(=O)CN4CCCC4)ccc3o2)cc1 | 92 | . | . | . | . | . | 64 | 52
Cn1cc(CNC(=O)C2CCC(=O)N(Cc3ccccc3F)C2)cn1 (stereo not drawn) | . | . | . | . | . | . | / | /
O=C(NNc1ccccc1[N+](=O)[O-])Nc1ccc(Cl)c(Cl)c1 | 87 | . | . | . | . | . | 80 | 41
CCc1ccc2nc(N(CCCN(C)C)C(=O)c3ccc(S(=O)(=O)N4CCc5ccccc5C4)cc3)sc2c1 | 99 | . | . | . | . | . | . | /
O=C(NCCCNC(=O)c1cc(Cl)ccc1Cl)c1ccco1 | . | . | . | / | . | . | / | /
Cc1ccc2oc(-c3cccc(N)c3)nc2c1 | . | . | . | . | . | . | / | /
CCOC(=O)c1c(NC(=O)CN2CCN(C(=O)c3ccco3)CC2)sc2c1CCCC2 | 56 | . | . | . | . | . | . | /
CCCCCCN(C(=O)CCCCCN1C(=O)NC(c2cccc([N+](=O)[O-])c2)C(C(=O)OCc2ccccc2)=C1C)C(C(=O)NCCCC)c1ccc(OCC(=O)OC)c(C(=O)OC)c1 (stereo not drawn) | 85.3 | / | . | . | . | . | . | /
Cc1ccc(Sc2ncccc2C(N)=O)cc1 | . | . | . | . | . | . | / | /
C=CCNC(=S)NNc1nc2sc3c(c2c(=O)[nH]1)CC(C)(C)OC3 | . | . | . | . | . | . | / | /
Cc1ccc(-c2cnc(C3CC3)o2)cc1S(=O)(=O)Nc1ccccc1 | 60.6 | . | . | / | . | . | 66.0 | .
CCOC(=O)c1c(NC(=O)c2ccco2)sc2c1CCCC2 | . | . | . | . | . | . | / | /
CCn1c(SCC(=O)Nc2ccc(C(C)=O)cc2)nc2c([nH]c3ccccc32)c1=O | 62 | . | . | . | . | . | . | /
CN(C)c1ccc(/C=N/OC(=O)Nc2ccccc2Cl)cc1 | . | . | . | . | . | . | / | /
COc1ccc(-c2noc(-c3ccc4c(c3)OCO4)n2)cc1 | . | . | . | . | . | . | / | /
Nc1ncc([N+](=O)[O-])c(N2CCCCCC2)n1 | 75 | . | . | . | . | . | 73 | 49
COc1cc(/C=C/C(=O)Nc2ccc3nc4n(c(=O)c3c2)CCCC4)cc(OC)c1OC | . | . | . | . | . | . | / | /
Oc1[nH]c2ccccc2c1N=Nc1ccccn1 | / | . | / | / | / | / | / | /
Cc1ccc(C)c(OCc2cc(C(=O)NC3CCN(Cc4ccccc4)CC3)no2)c1 | 53 | . | . | . | . | . | . | /
SMILES | Mdm2-MdmX inh | Gli-Sufu antag | aSyn UTR inh | CSC inhib | Jurkat NFkB inh | 697 NFkB inh | Mdm2 MdmX conf | Full FLuc ctr
CCCCn1c(=NC(C)=O)c(C#N)cc2c(=O)n3cccc(C)c3nc21 | . | . | . | . | . | . | / | /
CCc1nnc(NC(=O)C2CCN(S(=O)(=O)c3ccc(C)cc3)CC2)s1 | 53 | . | . | . | . | . | . | /
O=C(c1ccc2nc[nH]c2c1)N1CCN(c2ncc(C(F)(F)F)cc2Cl)CC1 | . | . | . | . | . | . | / | /
O=C(NNC(=O)c1cccc2ccccc12)c1ccccc1O | 52.0 | . | . | . | . | . | 41.9 | 60.1
COc1cccc(C(=O)Nc2nc(-c3ccc(S(=O)(=O)N4CCOCC4)cc3)cs2)c1 | 58 | . | . | . | . | . | . | /
O=C(CCN1C(=O)/C(=C/c2ccc(F)cc2)SC1=S)NNC(=O)c1ccncc1 | . | . | . | . | . | . | / | /
O=C1c2ccc3c4c(ccc(c24)C(=O)N1c1ccc(O)cc1)C(=O)N(c1ccc(O)cc1)C3=O | 63.1 | . | . | . | . | . | . | /
O=C(O)c1nn(CC(=O)N2CCC(Cc3ccccc3)CC2)c(=O)c2ccccc12 | . | . | . | . | . | . | / | /
COc1ccc(-c2csc(NC(=O)c3ccccc3NS(=O)(=O)c3ccc(F)c(F)c3)n2)cc1 | 90 | 75 | 74 | 114 | . | . | 91 | .
COCc1cc(CN2CCN(C)CC2)c(O)c2ncccc12 | . | . | . | . | . | . | / | /
C/C(=N\NC(=O)c1cc(-c2cccnc2)nc2ccccc12)c1ccccc1O | 63 | . | 86 | / | . | . | 51 | 39
CN(C)C(=O)c1cc(C(=O)c2ccc(C(F)(F)F)cc2F)c[nH]1 | . | . | . | / | . | . | / | /
CC(C)C[C@@]12C(=O)N(c3cccc(Cl)c3)C(=O)N1[C@H](c1ccc(Br)cc1)[C@@H]1C(=O)N(C(C)(C)C)C(=O)[C@@H]12 | 50 | . | / | . | . | . | 46 | 69
COc1ccc2sc(N(CCCN(C)C)C(=O)c3ccc(S(=O)(=O)N4CCCc5ccccc54)cc3)nc2c1 | 80 | . | . | . | . | . | 44 | 64
CNc1nc(N)c([N+](=O)[O-])c(Nc2ccccc2OC)n1 | 65.0 | . | . | / | . | . | . | 71.4
COc1ccc(-n2ncc3c(NCc4ccco4)ncnc32)cc1 | . | . | . | . | . | . | / | /
CCOc1cc(/C=N/NC(=O)Cn2nc([N+](=O)[O-])cc2C)cc(Br)c1OCc1ccccc1C | 52.2 | . | . | . | . | . | 46.9 | 87.0
CCOC(=O)c1cc(-c2ccccc2)sc1NC(=O)COC(=O)c1ccc(Cl)c(S(N)(=O)=O)c1 | 53.7 | . | . | . | . | . | 82.3 | 87.8
